# Legend:
# Test in all cases: DAPPL (digital affinity profiling via proximity ligation, sequencing); 10 mM Tris-HCl pH 7.5, 50 mM NaCl, 1 mM DTT, 4% glycerol, room temperature, 30 min; GST-TFs on glutathione beads, 16-mer random dsDNA library, 0.1% formaldehyde crosslink after washing; high values mean tight binding
# Conditions in all cases: protein: recombinant; tags: N-terminal GST; dsDNA, one strand shown
# [1] = molecular target: T1, FLI1 (Homo sapiens, UniProt Q01543 1-452)
# T1 sequence: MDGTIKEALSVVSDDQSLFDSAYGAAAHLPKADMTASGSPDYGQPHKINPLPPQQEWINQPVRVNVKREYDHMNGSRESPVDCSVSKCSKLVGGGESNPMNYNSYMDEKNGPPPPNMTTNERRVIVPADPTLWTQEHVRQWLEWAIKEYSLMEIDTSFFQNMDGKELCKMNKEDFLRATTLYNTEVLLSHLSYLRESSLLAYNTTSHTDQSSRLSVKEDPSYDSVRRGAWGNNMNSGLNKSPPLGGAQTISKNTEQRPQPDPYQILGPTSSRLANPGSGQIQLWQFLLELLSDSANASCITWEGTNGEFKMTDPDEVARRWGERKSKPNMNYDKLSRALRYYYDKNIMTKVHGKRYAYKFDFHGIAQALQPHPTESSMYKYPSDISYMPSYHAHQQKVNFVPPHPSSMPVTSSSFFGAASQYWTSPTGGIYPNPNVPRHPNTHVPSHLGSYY
# Outline: (§1)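 Yeast served to express human transcription factors as GST fusions, which were then captured on glutathione beads and labelled with DNA barcodes. Pooled with a tag-only sample, they were incubated with 200 nmole of a 16-mer random double-stranded DNA library for 30 min at room temperature in Tris/NaCl/DTT/glycerol buffer, washed, crosslinked with 0.1% formaldehyde, ligated by proximity, amplified by PCR and sequenced. Dividing each hexamer's read frequency for a factor by its frequency for the tag-only sample gives the binding signal.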
# [2] = molecular target: T2, ELK1 (Homo sapiens, UniProt P19419 1-428)
# T2 sequence: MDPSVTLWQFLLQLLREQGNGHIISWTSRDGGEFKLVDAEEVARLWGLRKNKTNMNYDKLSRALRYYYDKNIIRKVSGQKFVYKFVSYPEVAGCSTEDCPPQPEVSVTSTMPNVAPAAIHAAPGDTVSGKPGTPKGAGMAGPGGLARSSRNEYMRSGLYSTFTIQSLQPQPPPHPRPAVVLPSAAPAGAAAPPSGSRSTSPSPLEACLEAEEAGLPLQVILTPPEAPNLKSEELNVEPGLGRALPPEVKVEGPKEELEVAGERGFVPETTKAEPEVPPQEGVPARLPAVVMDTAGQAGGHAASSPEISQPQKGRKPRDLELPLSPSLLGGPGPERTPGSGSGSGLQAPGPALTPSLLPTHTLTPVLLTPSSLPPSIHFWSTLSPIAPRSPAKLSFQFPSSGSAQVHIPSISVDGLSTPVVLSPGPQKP
# Outline: as §1
# [3] = molecular target: T3, GABPA (Homo sapiens, UniProt Q06546 1-454)
# T3 sequence: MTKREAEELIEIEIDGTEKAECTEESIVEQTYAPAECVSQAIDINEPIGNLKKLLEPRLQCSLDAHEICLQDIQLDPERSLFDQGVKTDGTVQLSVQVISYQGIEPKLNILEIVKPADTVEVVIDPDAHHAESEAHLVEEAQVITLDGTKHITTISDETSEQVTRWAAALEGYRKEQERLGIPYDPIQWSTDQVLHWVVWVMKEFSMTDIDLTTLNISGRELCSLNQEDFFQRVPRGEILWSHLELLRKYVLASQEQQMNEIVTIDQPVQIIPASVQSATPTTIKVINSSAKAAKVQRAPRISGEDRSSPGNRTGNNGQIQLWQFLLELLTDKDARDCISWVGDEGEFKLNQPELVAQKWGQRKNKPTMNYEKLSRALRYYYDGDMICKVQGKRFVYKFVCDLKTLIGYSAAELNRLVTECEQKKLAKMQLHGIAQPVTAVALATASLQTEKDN
# Outline: as §1
# [4] = molecular target: T4, ERG (Homo sapiens, UniProt P11308 1-479)
# T4 sequence: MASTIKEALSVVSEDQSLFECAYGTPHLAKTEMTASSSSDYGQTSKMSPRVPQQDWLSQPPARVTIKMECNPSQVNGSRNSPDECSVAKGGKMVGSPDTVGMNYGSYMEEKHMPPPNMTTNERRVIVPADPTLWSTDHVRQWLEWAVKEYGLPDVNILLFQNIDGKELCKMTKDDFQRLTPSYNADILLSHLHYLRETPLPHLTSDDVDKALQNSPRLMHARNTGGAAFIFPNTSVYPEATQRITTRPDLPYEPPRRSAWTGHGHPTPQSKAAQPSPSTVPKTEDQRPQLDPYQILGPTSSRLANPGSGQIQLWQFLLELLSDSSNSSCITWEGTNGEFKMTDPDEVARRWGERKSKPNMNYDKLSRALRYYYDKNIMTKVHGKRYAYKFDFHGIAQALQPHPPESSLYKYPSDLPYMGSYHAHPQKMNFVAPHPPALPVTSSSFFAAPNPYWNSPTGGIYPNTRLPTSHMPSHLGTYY
# Outline: as §1
# [5] = molecular target: ELF1 (Homo sapiens, UniProt P32519 1-619)
# Outline: as §1
# [6] = molecular target: T5, EHF (Homo sapiens, UniProt Q9NZC4 1-300)
# T5 sequence: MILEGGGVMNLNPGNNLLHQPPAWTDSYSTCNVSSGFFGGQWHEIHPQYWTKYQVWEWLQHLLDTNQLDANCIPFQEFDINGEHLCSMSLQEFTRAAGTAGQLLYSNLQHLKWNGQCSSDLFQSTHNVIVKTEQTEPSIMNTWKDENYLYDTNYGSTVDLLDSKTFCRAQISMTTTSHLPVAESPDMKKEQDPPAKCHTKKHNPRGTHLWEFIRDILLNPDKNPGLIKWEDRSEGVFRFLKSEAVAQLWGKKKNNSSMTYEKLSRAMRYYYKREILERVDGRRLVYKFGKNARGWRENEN
# Outline: as §1
# [7] = molecular target: SPIB (Homo sapiens, UniProt Q01892 1-262)
# Outline: as §1
# [8] = molecular target: T6, ELK3 (Homo sapiens, UniProt P41970 1-407)
# T6 sequence: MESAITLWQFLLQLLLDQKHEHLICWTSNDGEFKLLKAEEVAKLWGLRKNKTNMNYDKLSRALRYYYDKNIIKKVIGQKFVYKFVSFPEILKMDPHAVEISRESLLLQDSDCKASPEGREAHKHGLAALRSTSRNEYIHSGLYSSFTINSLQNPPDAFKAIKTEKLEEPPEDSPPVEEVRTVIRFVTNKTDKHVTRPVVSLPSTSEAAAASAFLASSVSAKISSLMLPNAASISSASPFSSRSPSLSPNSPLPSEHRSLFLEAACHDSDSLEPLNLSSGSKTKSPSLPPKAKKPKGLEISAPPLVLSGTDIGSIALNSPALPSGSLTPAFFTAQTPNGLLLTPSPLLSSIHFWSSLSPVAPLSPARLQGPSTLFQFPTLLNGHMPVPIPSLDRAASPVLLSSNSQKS
# Outline: as §1
# [9] = molecular target: T7, SPIC (Homo sapiens, UniProt Q8N5J4 1-248)
# T7 sequence: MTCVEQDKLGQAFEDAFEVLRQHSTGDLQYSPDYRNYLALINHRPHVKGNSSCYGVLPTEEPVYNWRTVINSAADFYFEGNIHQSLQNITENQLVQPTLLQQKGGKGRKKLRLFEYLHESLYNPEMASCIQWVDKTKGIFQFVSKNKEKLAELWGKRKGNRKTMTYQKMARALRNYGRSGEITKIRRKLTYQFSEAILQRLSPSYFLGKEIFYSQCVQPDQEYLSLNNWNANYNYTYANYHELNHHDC
# Outline: as §1
# SPIB, sequence (Q01892 whole entry): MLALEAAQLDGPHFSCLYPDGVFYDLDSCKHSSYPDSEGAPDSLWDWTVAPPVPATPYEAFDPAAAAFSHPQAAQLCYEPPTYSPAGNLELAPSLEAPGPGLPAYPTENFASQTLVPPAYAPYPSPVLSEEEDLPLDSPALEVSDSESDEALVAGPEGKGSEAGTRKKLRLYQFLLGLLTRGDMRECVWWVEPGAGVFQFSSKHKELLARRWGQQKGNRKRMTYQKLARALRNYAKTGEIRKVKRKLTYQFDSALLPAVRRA
# ELF1, sequence (P32519 whole entry): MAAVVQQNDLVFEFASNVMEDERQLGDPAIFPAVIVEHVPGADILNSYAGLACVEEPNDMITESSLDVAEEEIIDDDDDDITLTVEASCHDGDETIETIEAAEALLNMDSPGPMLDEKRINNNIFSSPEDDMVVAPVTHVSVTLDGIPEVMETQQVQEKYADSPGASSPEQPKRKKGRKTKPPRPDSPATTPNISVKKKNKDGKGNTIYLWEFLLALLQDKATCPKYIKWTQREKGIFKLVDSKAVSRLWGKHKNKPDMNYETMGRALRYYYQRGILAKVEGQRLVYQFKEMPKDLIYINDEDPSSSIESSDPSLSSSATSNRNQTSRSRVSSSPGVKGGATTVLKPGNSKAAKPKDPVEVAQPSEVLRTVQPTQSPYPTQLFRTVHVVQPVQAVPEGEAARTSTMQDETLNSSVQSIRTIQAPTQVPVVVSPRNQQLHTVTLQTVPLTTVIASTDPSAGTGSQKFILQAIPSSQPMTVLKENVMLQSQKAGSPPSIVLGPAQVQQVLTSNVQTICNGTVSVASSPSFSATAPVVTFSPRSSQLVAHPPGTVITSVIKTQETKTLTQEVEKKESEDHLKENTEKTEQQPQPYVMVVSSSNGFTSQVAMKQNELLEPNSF
sequence,measurement,setting,value
CGTTGC,binding signal,[1],"1.09 fold enrichment (6-mer frequency, TF over GST control)"
same,binding signal,[2],"1.19 fold enrichment (6-mer frequency, TF over GST control)"
same,binding signal,[3],"1.04 fold enrichment (6-mer frequency, TF over GST control)"
same,binding signal,[4],"1.06 fold enrichment (6-mer frequency, TF over GST control)"
same,binding signal,[5],"1.11 fold enrichment (6-mer frequency, TF over GST control)"
same,binding signal,[6],"1.07 fold enrichment (6-mer frequency, TF over GST control)"
same,binding signal,[7],"1.18 fold enrichment (6-mer frequency, TF over GST control)"
same,binding signal,[8],"1.04 fold enrichment (6-mer frequency, TF over GST control)"
same,binding signal,[9],"1.25 fold enrichment (6-mer frequency, TF over GST control)"

# Reference: article PMC7862700, “An all-to-all approach to the identification of sequence-specific readers for epigenetic DNA modifications on cytosine”
